Unmarked numbers belong to inactive results.

Assay in all cases: log2 ratio of Biotin-Ahx-Ub-VS probe labelling (fragment/DMSO); higher = less target engagement (more negative = stronger competition), active = hit call of the paper (q ≤ 0.05, log2 ratio ≤ -1)
Settings in all cases: compound concentration: 200 uM; treatment time: 3 h

The target in one test is T1, OTUD6B (UniProt Q8N6M0).
T1 sequence (whole entry): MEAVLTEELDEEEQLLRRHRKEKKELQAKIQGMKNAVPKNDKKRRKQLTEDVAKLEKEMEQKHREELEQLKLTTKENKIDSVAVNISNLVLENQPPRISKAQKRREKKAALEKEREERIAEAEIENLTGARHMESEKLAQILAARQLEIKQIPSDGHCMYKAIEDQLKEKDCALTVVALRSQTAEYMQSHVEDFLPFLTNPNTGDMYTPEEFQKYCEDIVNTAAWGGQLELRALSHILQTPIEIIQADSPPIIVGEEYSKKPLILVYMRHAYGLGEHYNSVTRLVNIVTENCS
The method in brief: (§1)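 Labelled DUBs were enriched with NeutrAvidin, digested with LysC and trypsin, and run by diaPASEF LC-MS/MS. The labelling used Biotin-Ahx-Ub-VS at 0.5 µM final for 1 h on HEK293T lysate (495 µg per sample) previously treated in triplicate with fragment at 200 µM or vehicle for 3 h. Values are average log2 fragment/vehicle ratios by unpaired t-test on global-median-normalised Spectronaut quantities of proteins with ≥2 unique peptides.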

The next test has as its target T2, OTUD7B (UniProt Q6GQQ9).
T2 sequence (whole entry): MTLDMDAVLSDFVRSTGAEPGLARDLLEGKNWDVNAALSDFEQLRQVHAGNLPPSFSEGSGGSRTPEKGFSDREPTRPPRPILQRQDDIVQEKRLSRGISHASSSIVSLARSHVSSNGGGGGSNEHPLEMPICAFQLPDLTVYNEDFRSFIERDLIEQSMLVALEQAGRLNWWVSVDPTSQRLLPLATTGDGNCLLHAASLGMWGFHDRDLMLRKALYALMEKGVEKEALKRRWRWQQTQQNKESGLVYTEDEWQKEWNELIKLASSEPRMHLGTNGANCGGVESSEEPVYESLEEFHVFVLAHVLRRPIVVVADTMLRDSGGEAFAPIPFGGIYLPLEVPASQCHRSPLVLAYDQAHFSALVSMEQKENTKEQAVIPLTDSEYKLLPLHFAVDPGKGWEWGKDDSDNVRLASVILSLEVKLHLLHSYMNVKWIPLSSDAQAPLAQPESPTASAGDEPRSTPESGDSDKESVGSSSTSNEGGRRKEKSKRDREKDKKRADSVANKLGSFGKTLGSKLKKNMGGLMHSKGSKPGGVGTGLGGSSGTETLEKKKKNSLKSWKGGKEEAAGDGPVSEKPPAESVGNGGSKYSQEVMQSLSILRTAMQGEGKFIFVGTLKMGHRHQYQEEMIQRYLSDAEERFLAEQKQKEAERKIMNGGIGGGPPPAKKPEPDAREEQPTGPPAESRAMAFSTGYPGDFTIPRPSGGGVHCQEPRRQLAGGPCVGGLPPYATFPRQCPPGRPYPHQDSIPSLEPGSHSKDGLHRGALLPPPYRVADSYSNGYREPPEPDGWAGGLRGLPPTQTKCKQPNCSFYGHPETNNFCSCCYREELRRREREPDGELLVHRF
The method in brief:
as §1

In another test the target is PRPF8 (UniProt Q6P2Q9). The method in brief: as §1
A further test deals with T3, PSMD7 (UniProt P51665).
T3 sequence (whole entry): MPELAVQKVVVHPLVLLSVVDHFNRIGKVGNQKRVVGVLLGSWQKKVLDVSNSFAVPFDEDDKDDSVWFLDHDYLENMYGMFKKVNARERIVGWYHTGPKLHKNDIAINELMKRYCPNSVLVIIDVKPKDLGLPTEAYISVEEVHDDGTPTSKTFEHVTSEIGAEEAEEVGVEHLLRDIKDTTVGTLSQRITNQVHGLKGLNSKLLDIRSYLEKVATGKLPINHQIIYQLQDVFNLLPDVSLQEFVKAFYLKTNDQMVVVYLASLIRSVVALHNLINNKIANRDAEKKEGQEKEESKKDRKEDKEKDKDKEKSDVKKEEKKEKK
The method in brief:
as §1

In the next test the target is UCHL1 (UniProt P09936). An outline of the steps: as §1
Chain of UCHL1 (P09936 whole entry, looked up): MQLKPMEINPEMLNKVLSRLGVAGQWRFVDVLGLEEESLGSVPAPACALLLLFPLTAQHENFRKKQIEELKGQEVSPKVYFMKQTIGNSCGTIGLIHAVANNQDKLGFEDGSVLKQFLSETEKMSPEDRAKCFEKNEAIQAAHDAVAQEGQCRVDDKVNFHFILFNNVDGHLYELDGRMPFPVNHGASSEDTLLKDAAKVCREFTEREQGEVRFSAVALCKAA
For the next test, the target named is T4, UCHL3 (UniProt P15374).
T4 sequence (whole entry): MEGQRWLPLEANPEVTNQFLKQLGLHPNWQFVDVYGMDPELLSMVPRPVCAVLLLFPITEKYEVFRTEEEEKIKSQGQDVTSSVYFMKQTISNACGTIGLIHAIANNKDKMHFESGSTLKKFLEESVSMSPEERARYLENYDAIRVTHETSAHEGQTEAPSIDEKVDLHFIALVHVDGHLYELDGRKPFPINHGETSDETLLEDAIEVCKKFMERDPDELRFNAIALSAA
The method in brief:
as §1

The target of a further test is T5, UCHL5 (UniProt Q9Y5K5).
T5 sequence (whole entry): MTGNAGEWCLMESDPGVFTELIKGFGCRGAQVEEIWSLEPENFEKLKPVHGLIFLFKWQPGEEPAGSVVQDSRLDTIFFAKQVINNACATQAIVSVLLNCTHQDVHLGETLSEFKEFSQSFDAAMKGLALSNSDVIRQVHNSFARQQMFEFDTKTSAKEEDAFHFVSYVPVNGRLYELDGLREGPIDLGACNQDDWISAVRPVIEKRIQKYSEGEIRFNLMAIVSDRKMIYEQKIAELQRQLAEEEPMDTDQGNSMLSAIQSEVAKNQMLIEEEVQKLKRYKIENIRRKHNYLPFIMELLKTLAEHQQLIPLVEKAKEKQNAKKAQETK
An outline of the steps: as §1

For another test, the target named is USP10 (UniProt Q14694). An outline of the steps: as §1
Chain of USP10 (Q14694 whole entry): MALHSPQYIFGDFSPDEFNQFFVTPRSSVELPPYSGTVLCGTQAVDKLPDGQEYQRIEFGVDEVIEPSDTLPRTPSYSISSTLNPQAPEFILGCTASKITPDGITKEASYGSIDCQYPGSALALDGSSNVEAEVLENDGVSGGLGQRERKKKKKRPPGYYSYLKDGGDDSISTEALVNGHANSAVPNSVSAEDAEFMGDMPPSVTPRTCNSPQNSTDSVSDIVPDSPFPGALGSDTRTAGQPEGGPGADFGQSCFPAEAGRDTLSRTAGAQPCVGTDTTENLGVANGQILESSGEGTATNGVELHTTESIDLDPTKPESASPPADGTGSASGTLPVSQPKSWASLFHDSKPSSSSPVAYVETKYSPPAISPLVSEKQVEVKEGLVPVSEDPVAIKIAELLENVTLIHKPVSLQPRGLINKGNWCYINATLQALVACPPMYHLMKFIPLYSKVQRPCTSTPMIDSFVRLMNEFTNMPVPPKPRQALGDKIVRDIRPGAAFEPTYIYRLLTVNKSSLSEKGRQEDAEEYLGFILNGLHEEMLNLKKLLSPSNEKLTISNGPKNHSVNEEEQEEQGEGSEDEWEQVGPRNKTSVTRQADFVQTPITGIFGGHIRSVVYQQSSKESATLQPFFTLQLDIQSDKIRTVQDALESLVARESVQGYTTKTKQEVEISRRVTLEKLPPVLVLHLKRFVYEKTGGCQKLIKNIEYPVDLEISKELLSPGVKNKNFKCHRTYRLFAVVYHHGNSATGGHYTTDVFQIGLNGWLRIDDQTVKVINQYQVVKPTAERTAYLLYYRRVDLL
Another test deals with T6, USP15 (UniProt Q9Y4E8).
T6 sequence (whole entry): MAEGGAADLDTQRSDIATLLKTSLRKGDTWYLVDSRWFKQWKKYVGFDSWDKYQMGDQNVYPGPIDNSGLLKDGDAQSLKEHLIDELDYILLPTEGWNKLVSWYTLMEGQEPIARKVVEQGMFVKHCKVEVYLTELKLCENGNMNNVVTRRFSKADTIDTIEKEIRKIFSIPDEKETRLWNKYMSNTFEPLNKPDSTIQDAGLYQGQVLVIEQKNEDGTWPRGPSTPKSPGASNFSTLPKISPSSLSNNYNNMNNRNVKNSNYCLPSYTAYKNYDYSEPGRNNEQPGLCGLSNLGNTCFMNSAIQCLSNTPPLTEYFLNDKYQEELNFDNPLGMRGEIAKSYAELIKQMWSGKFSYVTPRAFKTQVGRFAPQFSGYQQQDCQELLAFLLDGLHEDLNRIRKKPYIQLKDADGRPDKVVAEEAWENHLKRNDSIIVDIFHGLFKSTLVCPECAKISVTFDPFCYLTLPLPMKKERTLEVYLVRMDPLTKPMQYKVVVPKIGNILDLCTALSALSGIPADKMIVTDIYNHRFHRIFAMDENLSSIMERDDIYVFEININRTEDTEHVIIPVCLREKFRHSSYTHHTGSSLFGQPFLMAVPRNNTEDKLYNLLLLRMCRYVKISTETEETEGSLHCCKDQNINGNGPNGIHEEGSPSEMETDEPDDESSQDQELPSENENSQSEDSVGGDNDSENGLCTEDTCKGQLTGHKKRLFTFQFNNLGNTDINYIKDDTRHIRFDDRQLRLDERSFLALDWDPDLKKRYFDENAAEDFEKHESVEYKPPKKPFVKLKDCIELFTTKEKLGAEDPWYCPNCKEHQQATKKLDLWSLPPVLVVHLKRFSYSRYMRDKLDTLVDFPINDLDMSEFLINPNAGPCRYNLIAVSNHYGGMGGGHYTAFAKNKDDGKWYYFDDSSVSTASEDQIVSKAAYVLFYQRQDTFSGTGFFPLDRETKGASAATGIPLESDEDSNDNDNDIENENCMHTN
The method in brief:
as §1

For `Cc1ccc(N(CCC#N)C(=O)CCl)cc1C`, the “log2 ratio of Biotin-Ahx-Ub-VS probe labelling” value was -0.133 with OTUD6B; -1.99 (active) with OTUD7B; 0.0257 in the test with PRPF8; -0.41 in the test with PSMD7; -1.31 (active) with UCHL1; 0.292 with UCHL3. For the same compound, the “log2 ratio of Biotin-Ahx-Ub-VS probe labelling” value is -0.157 in the test with UCHL5, -0.00551 with USP10 and -0.234 with USP15.

The record behind these values is the supplement of paper PMC11732987, “Enantioselective OTUD7B fragment discovery through chemoproteomics screening and high-throughput optimisation” (Communications Chemistry, 2025).
